High-throughput results (PubChem)
Compounds with a hit are over-represented: about 0.56% of the library has one in this group of screens.
EPAC1 antag: qHTS for Antagonist of cAMP-regulated guanine nucleotide exchange factor 3 (EPAC1): primary screen. Rap guanine nucleotide exchange factor 3 (Homo sapiens), O95398. EPAC1 GEF assay, Rap1b-BODIPY-GDP exchange fluorescence. Potency, µM (highest dose often 115 µM), inactives show top-dose activity change, negative = inhibition, usual class: inhibitors. 360,000 compounds, 0.14% hits;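 note: potency is the fitted concentration of half-maximal effect; plate controls were vehicle for no effect and positive control for full effect; nearly all actives have a fitted effect of over 50% in size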
EPAC2 antag: qHTS for Antagonist of cAMP-regulated guanine nucleotide exchange factor 2 (EPAC2): primary screen; Rap guanine nucleotide exchange factor 4 (Homo sapiens), Q8WZA2; EPAC2 GEF exchange of Rap1B-BODIPY-GDP, fluorescence; Potency, µM (top dose mostly 114 µM), for the others: at the top dose activity, negative = inhibition, usual class: inhibitors; 360,000 compounds, 0.18% hits; note: potency is the fitted concentration of half-maximal effect; % is set by controls: 0 for no effect and ±100 for the full control effect; nearly all actives have a fitted effect of over 45% in size
LDHA block: qHTS assay for inhibitors of human lactate dehydrogenase; AID 1347041, 2019; 480,000 compounds, 0.15% hits; L-lactate dehydrogenase A chain (Homo sapiens), P00338; activity change, % (values are at about 110 or 230 µM); purified LDHA, NADH/diaphorase-resazurin fluorescence; hits give low values; in the data active = activity change below about -30%; inconclusive = mostly about -25% to -30%;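 note: plate controls were DMSO wells for no effect and wells without enzyme for full effect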
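LDH5 2 nM; NADH 0.06 mM, pyruvate 0.2 mM; 200 mM Tris pH 7.4, EDTA, Tween-20; 5 min RT. Detection: diaphorase 0.133 mg/mL + resazurin 37 µM, fluorescence ex540/em590 at 0 and 20 min; normalized to enzyme-free and DMSO wells.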
EPAC1 ag: qHTS for Agonist of cAMP-regulated guanine nucleotide exchange factor 3 (EPAC1): primary screen | Rap guanine nucleotide exchange factor 3 (Homo sapiens), O95398 | EPAC1 agonist qHTS, biochemical assay; response scale: 100% = response to 6.5 mM cAMP | Potency, µM (highest dose often 154 µM), for the others: at the highest dose activation, usual class: activators | 360,000 compounds, 0.073% hits | AID 720707, 2013; note: potency is the fitted concentration of half-maximal effect; nearly all actives have a fitted effect of over 60% in size
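Nucleotide exchange by EPAC1 (100 nM) on Rap1B–BODIPY-GDP (250 nM) in the presence of 50 uM GDP is tracked fluorescently at 480/540 nm over 30 min. Signals are normalized to a 6.5 mM cAMP control.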
EPAC2 agonist: qHTS for Agonist of cAMP-regulated guanine nucleotide exchange factor 4 (EPAC2): primary screen. 360,000 compounds, 0.079% hits. Potency, µM (doses to about 154 µM), inactives show at the top dose activation, hits mostly activators. Rap guanine nucleotide exchange factor 4 (Homo sapiens), Q8WZA2. EPAC2 activation, biochemical qHTS; response scale: 100% = 6.5 mM cAMP response; note: potency is the fitted concentration of half-maximal effect; nearly all actives have a fitted effect of over 50% in size
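Readout is BODIPY fluorescence (480 nm excitation, 540 nm emission), which falls as labeled GDP is exchanged off Rap1B. EPAC2 at 100 nM acted on 250 nM RAP1B-BODIPY-GDP with 50 uM GDP present.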
USP1 inh: Inhibitors of USP1/UAF1: Primary Screen. recombinant USP1/UAF1, Ub-Rhodamine cleavage fluorescence. Potency, µM (top dose mostly 57.1 µM), for inactives: top-dose activity change, negative = inhibition, most hits filed as inhibitors. 390,000 compounds, 0.23% hits; note: potency is the fitted concentration of half-maximal effect; % is set by controls: 0 for no effect and ±100 for the full control effect; nearly all actives have a fitted effect of over 60% in size
Target sequence (O94782 whole entry, looked up): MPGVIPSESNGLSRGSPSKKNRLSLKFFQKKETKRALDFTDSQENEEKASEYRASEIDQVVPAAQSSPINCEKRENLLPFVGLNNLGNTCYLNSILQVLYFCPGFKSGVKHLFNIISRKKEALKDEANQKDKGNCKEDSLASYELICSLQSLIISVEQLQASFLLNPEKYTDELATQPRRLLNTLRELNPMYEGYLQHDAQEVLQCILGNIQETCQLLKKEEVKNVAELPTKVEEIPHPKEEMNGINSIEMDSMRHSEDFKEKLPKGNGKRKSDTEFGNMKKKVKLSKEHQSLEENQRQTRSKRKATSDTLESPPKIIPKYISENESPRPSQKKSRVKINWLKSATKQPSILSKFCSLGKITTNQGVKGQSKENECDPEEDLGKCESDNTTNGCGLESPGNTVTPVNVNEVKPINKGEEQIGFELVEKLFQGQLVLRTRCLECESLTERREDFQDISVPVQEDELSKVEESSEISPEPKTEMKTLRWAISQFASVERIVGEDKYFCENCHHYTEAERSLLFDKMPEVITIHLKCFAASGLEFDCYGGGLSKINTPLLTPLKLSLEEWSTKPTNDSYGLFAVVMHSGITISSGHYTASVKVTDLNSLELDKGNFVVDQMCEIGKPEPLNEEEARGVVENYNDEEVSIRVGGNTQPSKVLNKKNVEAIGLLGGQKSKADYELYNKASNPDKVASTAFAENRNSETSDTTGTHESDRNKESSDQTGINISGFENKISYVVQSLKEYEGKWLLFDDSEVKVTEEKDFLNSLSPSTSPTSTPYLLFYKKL
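1 nM enzyme complex + cpd, 15 min RT; start with Ub-Rho 150nM final; kinetic fluorescence ex 480/em 540, 6 reads q60 s. Buffer 50mM HEPES pH 7.8, 0.5mM EDTA, 0.1 mg/ml BSA, 1mM TCEP, 0.01% Tween-20.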
Starred values were filed as active, the others as inactive; ? = inconclusive; nt = no result shown; [ ] = another dose, or the depositor's remark. Unless noted, calls come from the whole dose curve; as a rule, active = well fitted curve in the direction sought with a large enough effect; inconclusive = small, poorly fitted or top-dose-only effect, or another doubt; inactive = no such curve, though single readings can be large; an effect the other way counts as inactive or inconclusive.

SMILES	EPAC1 antag	EPAC2 antag	LDHA block	EPAC1 ag	EPAC2 agonist	USP1 inh
Oc1ccccc1-c1nc(NCc2ccccc2)c2ccccc2n1	?	89µM*	-3	-30%	0%	0%
N#Cc1cnc2ccc(F)cc2c1Nc1cccc(C(F)(F)F)c1	nt	nt	12	nt	nt	nt
C=CCNC(=S)NNC(N)=S	nt	nt	11	nt	nt	nt
CCN1C(=O)c2cccc3c(Cl)ccc(c23)C1=O	-17%	0%	-9	15%	5%	0%
CCCCCCCCCCCCN1[C@@H](CC(=O)O)c2cc(C(F)(F)F)ccc2S1(=O)=O	79µM*	?	6	-39%	-12%	?
C[n+]1cccc2cccc([O-])c21	-7%	?	11	4%	?	6.3µM*
N#C/C(=C\c1cn(Cc2ccc(C#N)cc2)c2ccccc12)C(=O)NCc1cccs1	9%	20%	-3	0%	79µM*	-5%
C=CCn1c(C)c(/C=C/c2cc[n+](C)cc2)c2ccccc21	32%	29%	3	?	20%	35µM*
O=C(c1cccs1)N1C[C@@H](n2cc(C3CC3)nn2)[C@H](O)C[C@@H]1c1ccccc1	21%	3%	-37*	-10%	16%	-16%
CCc1ccc(-c2cc(C)no2)cc1S(=O)(=O)N1CCN(c2ccccc2)CC1	-27%	1%	0	-8%	5%	-15%
CCOc1ccc(N(CC(=O)Nc2c(C)n(C)n(-c3ccccc3)c2=O)S(=O)(=O)c2ccc(F)cc2)cc1	9%	11%	-3	2%	5%	-19%
O=C(CC1CCCC1)OCC(=O)c1ccc(Cl)cc1Cl	nt	nt	3	nt	nt	nt
CC1CCC(N2CCN(S(C)(=O)=O)CC2)CC1 (stereo unspecified)	-12%	-9%[57.1 µM]	-34*	-2%	6%	-11%
COc1cc(NC(=O)Cn2nc(Cc3ccncc3)c3ccccc3c2=O)cc(OC)c1OC	nt	nt	-6	nt	nt	nt
O=C(N/N=C/c1cc(Br)c(Br)o1)c1cc2ccccc2o1	-12%	-8%	-44*	8%	-3%	-25%
Cc1cc(O)c(C(=O)/C=C/c2cccc([N+](=O)[O-])c2)c(=O)o1	56µM*	-4%	0	-6%	6%	-14%
COc1ccc(-c2ccc3[nH]c4c(c3c2)CCN2C(=O)[C@@H]([C@H](C)O)[C@@H](N(C)C(=O)Nc3ccc(F)cc3)C[C@@H]42)cc1	-24%	2%	-31*	-10%	22%	-16%
CC(C)CN1CC(C(=O)Nc2nc3c(s2)CCCCC3)CC1=O (stereo unspecified)	nt	nt	7	nt	nt	nt
Cc1cc(C)c(S(=O)(=O)/N=C2\C=C(Nc3ccc(C(=O)O)cc3)C(=O)c3ccccc32)c(C)c1	-5%	28%	41	100µM*	4%	14µM*
Cc1cccc(N2C(=O)c3cccc4cccc(c34)C2=O)c1	-1%	5%	-1	-6%	-2%	-23%
Cc1ccc(NC(=O)CN2C(=O)NC3(CCc4ccccc43)C2=O)cc1S(=O)(=O)N1CCCCC1 (stereo unspecified)	-25%	-14%	-1	11%	13%	-19%
Cc1cccc(N(C)c2nc3ccccc3c3nnc(C)n23)c1	nt	nt	2	nt	nt	-16%
CN(C)CCCOc1ccc(C(C)(C)c2ccccc2)cc1	-2%	-2%	-16	8%	3%	-18%
COc1cc2c(cc1OC)C1(C)N(CC2)C(C(C)=O)=NN1c1ccc(Cl)cc1 (stereo unspecified)	-21%	25µM*	-3	15%	18%	-14%
CCOC(=O)c1cnc2c(C)cccc2c1Nc1ccccc1OCC	nt	nt	-35*	nt	nt	nt
SMILES	EPAC1 antag	EPAC2 antag	LDHA block	EPAC1 ag	EPAC2 agonist	USP1 inh
Cc1ccc(CCC(=O)NC2CC3CCC2C3)cc1 (stereo unspecified)	nt	nt	3	nt	nt	nt
COc1cc(OC)cc(C(NC(=O)Cc2n[nH]c(=O)c3ccccc23)c2nccn2C)c1 (stereo unspecified)	nt	nt	9	nt	nt	nt
Cc1nn(C(=O)C2CCCN2S(=O)(=O)c2ccc(F)cc2)c(C)c1Sc1ccccc1 (stereo unspecified)	nt	nt	-34*	nt	nt	nt
Cc1cc(NS(=O)(=O)Cc2ccccc2)cc2sc(NC(=O)c3ccccc3)nc12	nt	nt	9	nt	nt	nt
O=C(O)CCC(=O)c1ccc(F)cc1	nt	nt	4	nt	nt	nt
CCOc1ccccc1NC(=O)C(=O)c1c[nH]c2c(CC)cccc12	nt	nt	-36*	nt	nt	nt
CN1CCN(c2cc(N3CCN(C(=O)c4ccco4)CC3)c3c4c(onc24)-c2ccccc2C3=O)CC1	?	-13%	11	8%	7%	?
CCN=C(N/N=C/c1ccc([N+](=O)[O-])cc1)SC	-17%	-2%	-110*	6%	7%	1%
Brc1cccc[n+]1C/C=C/C[n+]1ccccc1Br	nt	nt	0	nt	nt	nt
CCn1c(C)[n+](CC)c2ccc(S(=O)(=O)NC)cc21	-2%	6%	-10	12%	13%	-3%
O=C(COCc1nc2ccccc2c(=O)[nH]1)Nc1nc(-c2ccc3c(c2)CCC3)cs1	nt	nt	-31*	nt	nt	nt
CCN(CC(=O)Nc1cc(C)c(Cl)cc1OC)CC(=O)NC1CCS(=O)(=O)C1 (stereo unspecified)	3%	2%	-1	6%	1%	-17%
O=C(NNC(=O)c1cc2cc3ccccc3nc2s1)c1cccc(Cl)c1	-25%	7%	-51*	-6%	-5%	2%
C#CCOCCOCCOCCNc1nc(N2CCOCC2)nc(N2CCN(C(=O)[C@H](Cc3cc4ccccc4[nH]3)n3cc([C@@H](N)C(C)CC)nn3)CC2)n1 (stereo partly specified)	-8%	5%	1	-4%	1%	45µM*
CCOc1cc(/C=C/C(=O)c2ccc(OC)c(CN3CCOCC3)c2)cc(Br)c1O	17%	-9%	-3	21%	18%	35µM*
CCCN(CC(=O)Nc1ccccc1C)C(=O)c1cc(C)oc1C	10%	6%	-5	10%	6%	-9%
